# PubChem BioAssay AID504843 (Broad Institute, 2011)
# The whole screen tested about 1,200 compounds, of which about 360 (30%) were called active. A selection follows. Potency and affinity values are given separately. Unmarked numbers belong to inactive results. How the calls were made is not given here.
# Test: antibacterial activity by ATP level – BacTiter-Glo luminescence, cherry-picked samples, counter-screen, dose response (AID 504843);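 further: growth measured after 8 h incubation at 30 °C; 0% = median of sample compound wells and -100% = antibiotic control wells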
# Settings: bacterial growth; series mostly up to 15 µM; activity change, negative = inhibition: at the top concentration
row,Structure (SMILES),"activity change, negative = inhibition"
1,CCCCCn1c(CNC(=O)c2cccs2)nc2ccccc21,0.73%
2,Cc1cccc(NC(=S)NC(C)CCc2ccccc2)c1 (stereo not drawn),8.6%
3,CCOC(=O)c1c2c3c(c(Cl)ccc3[nH]c1=O)C(=O)c1ccccc1-2,-22.5%
4,CCc1ccccc1NC(=O)CSc1nnc(-c2ccco2)n1N,13.7%
5,Clc1ccccc1-c1ccc2ncnc(NCc3cccnc3)c2c1,11.5%
6,Cc1ccc(S(=O)(=O)Nc2ccnc(-c3cccnc3)n2)cc1,-4.2%
7,Cc1ccc(/C=N/NC(=O)c2ccc(Cn3cc([N+](=O)[O-])cn3)o2)cc1,12.9%
8,CC(C)(C)OC(=O)N[C@@H](Cc1ccccc1)[C@H](O)c1ccco1,11.6%
9,CCCc1cc(=O)oc2cc(OCC(=O)N(C)C)c(Cl)cc12,0.057%
10,COc1ccc(C(CNC(=O)c2cc(SC)ccc2Cl)N(C)C)cc1 (stereo not drawn),18.1%
11,O=C(NC(=S)NNC(=O)c1ccccc1O)c1ccccc1,-3.27%
12,O=C(c1ccco1)N1CCN(C(=O)c2ccc(CS(=O)c3ccc(F)cc3)o2)CC1 (stereo not drawn),0.136%
13,CCC(=NCCc1ccc(OC)c(OC)c1)C1=C(O)CC(C)(C)CC1=O,13.4%
14,COCCNC(=O)c1c[nH]c2ccc(S(=O)(=O)N3CCc4ccccc43)cc2c1=O,9.26%
15,COc1cc(OC)cc(C(=O)NC2CC(C)(C)NC(C)(C)C2)c1,13.5%
16,CC(=O)c1cc(CN2CCCCC2)cc(OC(C)C)c1,-0.098%
17,CCc1cc2c(=O)n(C(C)C(=O)OC3CCCCC3)cnc2s1 (stereo not drawn),0.744%
18,O=C(Nc1cc(N2CCOCC2)ncn1)c1ccccc1,-16.3%
19,COc1ccccc1N1C(=NC(=O)CCc2ccccc2)SC2CS(=O)(=O)CC21 (stereo not drawn),3.8%
20,CCCn1c2c(c(=N)c3c1CCC3)CCCC2,-11.5%
21,CC(C)(C#N)NC(=O)C1CCCN1S(=O)(=O)c1ccc2ccccc2c1 (stereo not drawn),-6.47%
22,CC(=O)c1ccc(NC(=O)C2CCCN2S(=O)(=O)c2cccc3cccnc23)cc1 (stereo not drawn),-10%
23,Cc1ccc(S(=O)(=O)NC(C)(C)CSc2nnc(Nc3ccccc3)s2)cc1,-0.402%
24,O=C(CN1CCCCC1)Nc1cc(Cl)ccc1Cl,1.36%
25,Cc1ccc(NC(=O)CN2CCN(c3ccccn3)CC2)c(Cl)c1,-4.89%
26,CCC1Nc2ncnc(N3CCOCC3)c2N(Cc2ccc(Cl)cc2)C1=O (stereo not drawn),7.38%
27,O=C(Nc1cccnc1Cl)c1noc2c1CCc1ccccc1-2,-16.5%

row,Structure (SMILES),"activity change, negative = inhibition"
1,CC1=C(C#N)C(c2cn(-c3ccccc3)nc2-c2cccs2)C(C#N)=C(C)N1,-12.6%
2,CC(=O)Nc1cccc(-c2csc(Nc3cc(C)ccn3)n2)c1,0.359%
3,O=C(O)c1ccc(NC2=C(N3CCOCC3)C(=O)c3ccccc3C2=O)cc1,8.16%
4,Cc1cccc(OCC(O)Cn2c(=N)n(CCN3CCOCC3)c3ccccc32)c1 (stereo not drawn),-6.21%
5,COC(=O)COc1cccc(NC(=O)c2cccc(C)c2)c1,-12.3%
6,CCCNC(=O)c1cc(C)no1,-13.7%
7,COc1ccc(/C(C)=N/NC(=O)CNC(=O)c2ccncc2)c(OC)c1,14.3%
8,CCCCc1ccc(N=N/C(C(=O)Nc2ccc(NC(C)=O)cc2OC)=C(/C)O)cc1,4.01%
9,Cc1ccc(C)c(S(=O)(=O)Nc2cc(SCC(=O)O)c(O)c3ccccc23)c1,-2.04%
10,CC1(C)c2ccccc2N2CC(=O)NC21/C=C/c1ccco1 (stereo not drawn),-2.83%
11,C=CCn1cccc(C(=O)Nc2ccc(OC)cc2)c1=O,-12.5%
12,C=CCNC(=S)Nc1cccc2[nH]ncc12,-0.478%
13,COc1cccc(CN2CCN(C(=O)c3ccco3)CC2)c1,18.3%
14,O=[N+]([O-])c1cccc(N(CC(O)CN2CCCCC2)S(=O)(=O)c2ccccc2)c1 (stereo not drawn),-3.49%
15,CCC(CO)NC(=O)c1cccc(S(=O)(=O)N2c3ccccc3CC2C)c1 (stereo not drawn),9.79%
16,O=C(COC(=O)c1cccc(S(=O)(=O)N2CCc3ccccc32)c1)Nc1ncc(C(F)(F)F)cc1Cl,2.36%
17,COc1ccc(S(=O)(=O)Nc2nc3c(s2)CCCC3)cc1,12.9%
18,Nc1ccc(S(=O)(=O)N2CCCc3ccccc32)cc1,-21.1%
19,C[C@H]1NC(=O)[C@@]2(C)[C@@H](c3ccccc3)[C@H]3COc4ccccc4[C@H]3N2C1=O,-2.87%
20,CCNc1nc(SCCOc2ccc(C)cc2)nc(N(C)C)n1,-1.81%
21,CCC1SC(C)C/C(=N/NC(N)=O)C1C (stereo not drawn),17.8%
22,CN(C)c1cccc(C(=O)N/N=C/c2ccccc2F)c1,-8.46%
23,CCOC(=O)c1ccc(NC(=O)c2cn(CCC#N)nc2-c2ccc3c(c2)OCCO3)cc1,15.1%
24,O=C(NCc1cccnc1)c1cccc(-c2cc3ccccc3oc2=O)c1,13.5%
25,Cc1cnc(C(=O)OCC(=O)Nc2sc3c(c2C#N)CCC3)cn1,5.17%
26,CC1CCN(C(=O)c2ccc(S(=O)(=O)N3CCCC3)cc2)CC1,-11.1%
